From PubChem
Only some compounds are listed: those with a hit (about 3.5% of all), similar ones and a draw of the others.
TEAD-YAP inh – TEAD-YAP interaction inhibition, primary screen, TEAD-YAP interaction inhibitor project, luminescence, HEK-TIYL cells; TEAD-Gal4/YAP UAS-luciferase luminescence; inhibition, % at 9.12 µM; actives 1.4% (n = 640,000); AID 1259422, 2018; in the data active = inhibition above about 32%;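 also: 0% = median of test compound wells and 100% = reference inhibitor wells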
GPR151 ag – activators of human GPR151, primary screen, cell-based, PathHunter beta-arrestin, luminescence. G-protein coupled receptor 151 (Homo sapiens), Q8TDV0. PathHunter beta-arrestin GPR151 cells. activation, % at 11.2 µM. actives 1% (n = 650,000). AID 1508602, 2020; in the data active = activation above about 4.9%;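 also: 0% = median of compound wells and 100% = cells with positive control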
FBW7 act – FBW7 E3 ligase activators, primary screen, biochemical, AlphaScreen, human; actives 0.13% (n = 650,000); F-box/WD repeat-containing protein 7 (Homo sapiens), Q969H0; normalized activity (activation), % at 26.1 µM; AID 1259310, 2017; AlphaScreen FBW7–phospho-cyclin E peptide binding, activator screen; in the data active = normalized activity above about 1.9%;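 also: purified mutant Fbw7 with reduced substrate affinity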
MITF primary – MITF inhibitors, primary screen, biochemical, AlphaScreen, human; AlphaScreen MITF homodimerization, bead proximity signal; Microphthalmia-associated transcription factor (Homo sapiens), O75030; inhibition, % at 2.6 µM; actives 0.91% (n = 650,000); in the data active = inhibition above about 50%;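 also: 0% = vehicle wells with protein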
* marks the source's active call; other numbers are inactive results.

SMILES	TEAD-YAP inh	GPR151 ag	FBW7 act	MITF primary
Cc1cccc(NC(=O)CCc2csc(NC(=O)c3ccc(F)cc3)n2)c1C	40*	2	0	3
Cc1c2c(=O)n(-c3nc4ccccc4s3)[nH]c2cc(=O)n1Cc1ccccc1Cl	9	0	0	91*
COc1cc(NC(=O)c2ccc3nc(-c4c(C)nn(C)c4C)sc3c2)cc(OC)c1OC	35*	-1	0	3
CCCn1c(=O)c2c(nc3n(-c4cccc(Cl)c4C)c(C)cn23)n(C)c1=O	5	1	0	5
COc1ccc(-c2cc3nccc(C4CCNCC4)n3n2)cc1	33*	1	1	10
Oc1ccc(O)c(Cc2nc3ccccc3s2)c1	53*	4	0	2
Cc1cccc(Cn2c(NC3CCCCC3)nc3c2c(=O)n(C)c(=O)n3C)c1	-1	0	0	-19
Cc1ccc(-c2cn(-c3ccccc3)c3[n+]2CCCS3)cc1	68*	0	0	16
CCC(=O)NC(c1ccc(OC)c(OC)c1)c1cc([N+](=O)[O-])c2cccnc2c1O (stereo unspecified)	2	0	-1	68*
Cc1cccc(NC(=O)c2ccc(C(C)(C)C)cc2)n1	45*	-5	0	-2
COc1ccc(-c2nc(NCCCN3CCCC3=O)c3ncn(-c4ccsc4)c3n2)cn1	49*	0	0	-4
Cc1ccc(CC2CC(=O)N(c3ccccc3I)C2=O)cc1 (stereo unspecified)	0	0	0	-9
CCS(=O)(=O)N1CCN(Cc2ccccc2[N+](=O)[O-])CC1	2	0	0	-1
O=c1c(O)cccc2cc(O)c(O)c(O)c12	-6	3	0	90*
COc1ccc(C(=O)Nc2noc3ccccc23)c(OC)c1	88*	-10	0	-4
Oc1c(C(Nc2ncccn2)c2ccc(F)cc2)ccc2cccnc12 (stereo unspecified)	1	2	0	15
Cc1c(C(=O)O)ccc2c1N[C@@H](c1ccc(F)cc1)[C@H]1CC=C[C@@H]21	-12	0	-1	64*
O=CN1CCN(C(=O)c2ccccc2Cl)CC1	-3	1	0	10
CCN1CCN(Cc2ccc(NC(=O)Nc3ccccc3Cl)cc2)CC1	34*	0	0	19
COc1ccccc1NC(=O)N1CCC(c2nc3ccc(Cl)cc3[nH]2)CC1	80*	0	0	-3
Cn1c(SCC(=O)O)nnc1-c1ccccc1O	44*	1	0	5
CCN(CC)C(=O)c1sc2ncnc(N3CCN(c4ccccc4)CC3)c2c1C	8	0	2.0*	27
CN1CCN(/N=C/c2ccc(O)c(O)c2)CC1	8	2	0	79*
Cc1cc(C(=O)NNC(=S)NCC2CCCO2)no1 (stereo unspecified)	0	0	0	5
Nc1ccc(-c2nc3cc(Cc4ccc5oc(-c6ccc(N)cc6)nc5c4)ccc3o2)cc1	-1	1	0	-5
SMILES	TEAD-YAP inh	GPR151 ag	FBW7 act	MITF primary
CCOc1ccc(C(=O)N(Cc2nc(-c3ccc(OC)cc3)no2)C(C)C)cc1OCC	-3	-1	0	3
CCOc1ccc2c(c1)N(S(=O)(=O)c1ccc(NC(C)=O)cc1)C(C)(C)C=C2C	73*	0	0	6
CCN1CCN(c2cc(C)c3cc(NC(=O)Cn4nc(C)c([N+](=O)[O-])c4C)ccc3n2)CC1	-8	-1	0	-2
O=C(CN1CCN(CC(=O)Nc2ccc(OCc3ccccc3)cc2)CC1)Nc1ccc(F)cc1	19	-1	0	4
CCc1ccc(C2CC(c3ccccc3)=NN2C(=O)CCC(=O)O)cc1 (stereo unspecified)	2	1	0	19
COc1ccc(C)cc1S(=O)(=O)n1c(C)nc2ccccc21	-14	-1	0	-1
COc1ccc(-n2[nH]c(C)c(N=O)c2=O)cc1	39*	1	0	3
COc1ccc(Nc2nc(N3CCCC3)c3ccccc3n2)cc1	37*	1	0	-3
O=C(NCCCN1CCOCC1)C(=O)Nc1ccc(Br)cc1F	10	0	0	-8
OC1CCCN(c2ncn(-c3ccc(Nc4nccc(-c5cc(F)cc(N6CCOCC6)c5)n4)cc3)n2)C1 (stereo unspecified)	57*	-2	0	14
COc1cccc(-c2cc(=O)c3cc(OC)ccc3o2)c1	70*	-10	0	8
c1ccc(COc2ccc(OCCCCn3cncn3)cc2)cc1	-12	-2	0	7
Cc1ccc(/C=C/C(=O)Nc2sccc2C(N)=O)o1	-42	-4	1	5
N#Cc1cc2cc3c(cc2nc1NCCNC(=O)c1ccco1)OCO3	-5	2	0	1
O=C(CN1C(=O)c2ccccc2C1=O)NNC(=O)c1cc2c(s1)CCCC2	-8	0	0	-4
O=C(NCc1nc(NCCCc2ccccc2)c2ccccc2n1)c1ccsc1	34*	0	0	-9
CCN1C(=O)/C(=N\N2C(=O)CSC2=S)c2ccccc21	4	0	0	16
CC(=O)c1ccc(C(=O)N2CCOc3ccc(CN4CCN(C(C)=O)CC4)cc3C2)cc1	5	0	2.3*	5
Cc1cc(/C=C(/C#N)c2nc3ccccc3[nH]2)c(C)n1-c1cccnc1	59*	3	0	3
Fc1cc(-c2ccnc(Nc3ccc(-n4cnc(Br)n4)cc3)n2)cc(N2CCOCC2)c1	6	0	0	-8
c1cc(-n2cnc3c(NC4CC4)nc(N4CCOCC4)nc32)cs1	56*	-1	0	-1
O=C(CCCn1c(SCc2cccc([N+](=O)[O-])c2)nc2ccccc2c1=O)NCc1ccccc1	-1	0	0	4
Cc1ccc(-c2cc3c(nn2)-c2ccccc2C3=O)cc1	81*	-4	0	9
O=C(N/N=C/c1ccc([N+](=O)[O-])s1)c1ccc(F)cc1	45*	1	0	-7
COc1ccc(/C=C2\C=C(c3ccccc3)N(c3ccc(O)cc3)C2=O)cc1	49*	2	0	11
SMILES	TEAD-YAP inh	GPR151 ag	FBW7 act	MITF primary
Cc1ccc(C(=O)Nc2nnc(SCC(=O)N(C(C)C)C(C)C)s2)cc1	3	-1	0	14
Cc1ccc(NC(=O)C(C)(C)C)c(Br)c1	10	1	0	14
O=C(c1ccc(Cl)s1)N(CCN1CCOCC1)c1nc2ccc(F)cc2s1	-25	-2	0	2
OCCNc1nc(Nc2ccc(-n3ccnc3)cc2)nc2c1ncn2-c1ccccc1	42*	0	0	8
COC(=O)c1ccc(CNc2cccc(F)c2)cc1	-12	1	0	0
CC(C)OCCCNC(=O)CN1C(=O)/C(=C\c2ccc(Cl)cc2)Sc2ccccc21	-7	0	0	-3
O=C1c2ccccc2NC(/C=C/c2ccc([N+](=O)[O-])cc2)N1c1ccccc1 (stereo unspecified)	-12	0	0	-6
Cc1nc2c(C(=O)NC3CCCC3)cnn2c(C)c1Cc1ccc(F)cc1	-5	1	0	-10
